Laboratory results: PubChem BioAssay AID1508600 (Functional Genomics Laboratory (NCATS/FGL), 2020)
In all, about 53,000 sequences went through this assay and about 3,700 (7%) were called active. Only a selection was taken, and actives are over-represented in it overall. Unmarked numbers belong to inactive results.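 The calls were made as follows: active = gene knockdowns whose robust z-score for IL-1 alpha signal is at least 2 or at most -2, so actives lie on both sides; inactive = the rest.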

experiment: Components of the Cytosolic LPS Sensing Pathway: Gene Identification via Genome-wide siRNA Screen; conditions: RAW264.7 macrophages, IL-1a HTRF, actives lie on both sides, screened at 100 nM (by protocol), cells primed 5 h with Pam3CSK4 first
From the text: Non-canonical inflammasome activation by cytosolic LPS is a critical component of the host response to Gram-negative bacterial infection, however we lack a comprehensive understanding of the cellular processes that control this pathway. Here we describe a genome-wide siRNA screen to identify genes regulating the mouse macrophage IL-1 alpha response to cytosolic LPS.
RAW264.7 cells were maintained in complete DMEM media, comprising DMEM with 4.5 g/L glucose, 10% FBS (Gemini Bio-Products, West Sacramento, CA), 2 mM Glutamine (Lonza) and 20 mM HEPES (Lonza), hereafter complete DMEM.
The RNAi screen was conducted in 384-well format using the Ambion Silencer Mouse Genome siRNA Library (#4391425), which consists of three unique, nonoverlapping, nonpooled siRNAs for each of 17,000 gene targets. siRNA reagents ([…]) were stamped into 384-well white flat-bottom microplates (Corning, 3570) using a Velocity11 VPrep liquid handling system (Agilent) integrated into a BioCel robotic platform (Agilent) in columns 1-22, leaving columns 23-24 empty for negative (Ambion, Negative control #1) and positive (mouse Casp4) controls, respectively. The median value of each plate's negative control column was used to normalize sample wells, and the positive control was used to assess transfection efficiency and assay performance.
Lipofectamine RNAiMAX Transfection Reagent ([…]; Invitrogen) was added in […] serum-free, antibiotic-free media to plate wells using a Thermo Scientific Matrix WellMate and Microplate Stacker. Plates were incubated for 45 min at room temperature to allow for the sufficient formation of siRNA-lipid complexes. Cells were seeded at a density of 1x10^4 cells per well in 20 microL media containing 20% (vol/vol) FBS without antibiotics. The final concentration of siRNA in each well was 100 nM. Cells were cultured for 48h at 37 degrees C in 5% CO2 before addition of […] of TLR ligand Pam3CSK4 for 5 hours. The medium was then removed, replaced with […] growth media and cell were transfected with […] of LipidA and TransIT-TKO (Mirus) for 24 hour. At the end of the LipidA treatment, […] of supernatant was transferred to a 384 Greiner Bio-one non-binding low volume plate and […] of IL-1a HTRF reagent (Cisbio, 62MIL1APEH) was added and incubated at room temperature overnight. The plates were read on an EnVision plate reader (PerkinElmer). Cell viability was measured by adding 20ul Cell Titer Glo to the original plate and running a luminescence read on the EnVision. The quantified IL-1a signal for each siRNA gene-targeted well was divided by the median of the negative control wells and multiplied by 100 to achieve a negative control normalized value for each well/siRNA. This normalized value was then used to generate a robust z-score by first taking the log of each value and then by subtracting the median and dividing by the […].

In order of falling z-score:
1. CAUCCCAGAGUGUUGUCUUTT against Olfr1325  1.97
2. GCGACUUAGAAAAGAACAGTT against Ccdc58  1.91
3. GCCGCAUUGAGUACAUGGUTT against Ap1m1  1.9
4. GGUCUGAAAAUGGAAUACCTT against Vps13a  1.8
5. GGAGGAAUACAAAUUCAAGTT against Vamp5  1.37
6. CGUGAACAGCUUUAAGGUGTT against Usp27x  1.34
7. GCUAAGACACGAUAAACUUTT against Yes1  1.34
8. GGCCUACGACAAAUCCAAATT against Csrp2  1.14
9. GGGAGCAACUGUGUCAAAUTT against Tspan10  1.06
10. GCUGUACCACAACUAGUCATT against Cdc7  0.977
11. GGACAUCAAAGAAAAGUCATT against Gpr171  0.955
12. CGGUAUCACGGUUAUCCUUTT against Olfr215  0.932
13. CCAAGCGAAAUCGAGGUGUTT against Omt2b  0.931
14. GGAAGCAGCAAAGAAGUUGTT against Olfr1109  0.918
15. GCUGAUAAGGAGGUACCAUTT against Igf2r  0.916
16. GGAAAGUGUUCUCUACAUGTT against Olfr1093  0.878
17. GCUGAGACCCAGAUGCAAUTT against Mal  0.858
18. GGAGAUUAUCACAACUAUUTT against Sash3  0.845
19. GGUGUCCGUAAAUGGAGUGTT against A430033K04Rik  0.809
20. GGACUCUUUUAUGAGUUUGTT against Lims1  0.757
21. GGUUCUUGGGCACCAUUAUTT against Olfr786  0.742
22. GCCUUAAUACUCACCAGGGTT against Zscan2  0.702
23. CCUACGUGAUCAACAAGCATT against Fxn  0.682
24. GGUUUUACUGUAGACCUUUTT against Hnrnpa1  0.542
25. GGAGUAAAAAUGAGUAUGATT against Abcg3  0.534
26. GGGUGUGAAGUCAUGGUAUTT against Trmt9b  0.503
27. GGGCAGGGAUGUUUAGAUCTT against Homer2  0.499
28. GGUGGAGCAGAUGAAGAACTT against Hspbp1  0.447
29. GGUUACUAUGGAGACCUGGTT against Mia  0.429
30. GGAAAUUGCACCUUUAAAGTT against Rnf130  0.335
31. GCCCAAAAGUAUAAACCAGTT against Peg12  0.318
32. CCAAUAACUCUAAAUAGGCTT against Trhr  0.308
33. GGACACAGGACUCUACACCTT against Psg16  0.293
34. CGGUAUAUAGAUCACUUCUTT against Olfr56  0.276
35. CCGAGAACUACCUGUGUAATT against Unc119b  0.266
36. GGUUUUAGAAUUCUGGACGTT against Plppr2  0.243
37. GGCUCAUCGAGAUUAACCCTT against Carns1  0.195
38. GGCGGAACACAUGACUAGGTT against Ilf3  0.189
39. GGAUCCUGCAUAUCUCAAATT against Mrps18c  0.186
40. CCAACAUCUCUGUAUACUGTT against Olfr8  0.178
41. GCAGCUCCCAAUCUCACUUTT against Ankrd34a  0.171
42. GGGUUCAAAUAGUUUACCUTT against Tmem33  0.156
43. GGGAAUAUGUCUUGUGAUATT against Ddo  0.141
44. GGCUCUCUGGAGAAUCAUGTT against Slc25a28  0.0751
45. CGUAGCCGAGAAGACCCUATT against Shh  0.0734
46. GGAAUAGGGAGGUAACCAGTT against Olfr1394  0.0525
47. GGGAAACUUCUUCAUGGGUTT against Dazap2  0.0384
48. GGGAAUCAACGCAAAGUUGTT against Pcdhga5  -0.00294
49. GGAACAGCAGCUUCCCUAATT against 4930555G01Rik  -0.0144
50. GGCCGACCUUUCUAUCAAUTT against Rasip1  -0.0174
51. GGGUCACUUGGAUUGUGGATT against Tmx2  -0.0195
52. CCCUAUGGACUGAGUUUGUTT against Olfr183  -0.036
53. CGCAAUUCAGGUACCAAAUTT against Ndufv1  -0.0623
54. CGGAUUUCAUGGCUCAAGATT against Gfm2  -0.123
55. GGGAUUCCAGACAUGGGAATT against Alg9  -0.191
56. GCUAAAUUCAGCUGAGGCUTT against Kdm4d  -0.217
57. CCCAAGAAGUUUUAUUCUGTT against Zbbx  -0.221
58. GGUCAUCGAAUCUGGAGUATT against Pyroxd1  -0.282
59. GGAAGUAUUUCACAUGUGATT against Dctn1  -0.299
60. GUCUGCAUCACCUUCACCATT against Lhb  -0.301
61. GGCGAAGAUUGAAAAAUGCTT against Ube3c  -0.407
62. GCCAAUGAAAGAGACGUAGTT against Fam81a  -0.421
63. GGUGAUCCUCAUAUUGGCCTT against Npy2r  -0.521
64. GCUACUUGUUGAGACCCAATT against Esr1  -0.616
65. GGCUAAAACAAGUGAAUGGTT against Gli3  -0.619
66. GGUUCGACGAAGAUCAGAGTT against Akap1  -0.634
67. GGAUAUCCUUACAAGGACCTT against Tmco3  -0.646
68. CGGGAAGCAUCACUAUUUCTT against Nabp1  -0.822
69. CCAUUACAUCAGCUUUAUUTT against Pamr1  -0.845
70. GGACAUAUUGGAUGGUGAUTT against Usp2  -0.847
71. GGAUACUGGCAUGAAAUUGTT against Slc22a2  -0.888
72. CGAGCUUGCUAUCGGGAAGTT against Defb7  -0.902
73. UAGUCAUCUUCACUCUCCUTT against Olfr1249  -0.907
74. GGAAAAGCAUCAAUUGAUGTT against Abca8b  -1.02
75. GAUAUUCCUGCUCACAGUGTT against Olfr1265  -1.04
76. GCAAUAUUUCAGCACACUGTT against Txndc16  -1.08
77. CUACGUGCUAGCUCAAGGATT against Mmp28  -1.1
78. GGCCUCCUAAGAGGACUCATT against Dach1  -1.11
79. CCUAUCAUGUUAAAAACAGTT against Grem2  -1.13
80. GGAAGUGGAACAGGACGUATT against Caps2  -1.17
81. GGAUUUCAGAAAGUGGCCUTT against Acad8  -1.22
82. GGCUCUCUGUCUGGAAAAGTT against Vcan  -1.25
83. CCAUUGCAUGCAAUGACUATT against S100a10  -1.25
84. GCACAAGACUAACAAUACGTT against Sptbn2  -1.26
85. GGAAAGACACAGAUAAUAATT against Arvcf  -1.28
86. GUGUGCUAUGAGCAAUGCCTT against Sprr2a1  -1.34
87. GGGUUUCUGACCCUUGGUUTT against Vmn1r220  -1.42
88. CCCUAACAAACCCUAUUAUTT against Kdm6b  -1.49
89. GCUUAAGCAGUGAUAAUAATT against B230317F23Rik  -1.65
90. GGAGCUGAGGAAUUGAUCCTT against Pudp  -1.97

In the case of “GCCGUUUGUACCUUGUCAGTT against 4933430I17Rik”, the z-score was -3.01 (active).
For GGAGUAUGAAUGCUAUGUCTT against Fsd2, the z-score was -3.24 (active).
In the case of GGGAUGAUUUUGAGAUUUUTT against Dmpk, the z-score was 2.74 (active).
With CGAGGACUACUAGAAGAAATT against Trpc1 the z-score was 2.36 (active).
With GGACUUUUACCAGUUCUCCTT against Ece2 the z-score was -2.43 (active).
For GGGACACGAUGAGGAGUCATT against Cfap410, the z-score was -2.21 (active).
For GGCUAUAGCAGCACAUUGGTT against Ylpm1, the z-score was 2.57 (active).
In the case of GGAACUAAAUGUGAAACAUTT against Ift52, the z-score was -2.07 (active).
With GGCAAGUUUGCUAUAACCUTT against Jmy the z-score was -2.57 (active).
In the case of GCUCCUCUCAGGUGUACGATT against B9d2, the z-score was 2.23 (active).
For GGUCCACAGUACCACAUAATT against Tespa1, the z-score was -3.2 (active).
For GGAAGAGAGCCUCUGCCAATT against Ccnb2, the z-score was 2.28 (active).
With GGUAACAAGAGGUCUAGCATT against P2ry1 the z-score was 3.66 (active).
In the case of CCAAGAUGGGUUCAUCUCUTT against Cabp5, the z-score was 2.39 (active).
In the case of GCGGUUCUAAGGAUACCGATT against Txndc17, the z-score was 2.52 (active).
For GCCUGAAAUCAACUCCACCTT against F2, the z-score was 2.21 (active).
In the case of GGUGUCAUUCAACUUGCAUTT against Rnase10, the z-score was -2.55 (active).
